# Source: PubChem
# Most compounds without a hit are left out; they make up all but 7.1% or so of the library.
# M1 antagonist – M1 muscarinic receptor (rat) antagonism. 64,000 tested, 3.4% active. AID 628. B-score at 10 µM. CHO-M1 cells, Fluo-4 calcium, ACh EC80 antagonist mode; stronger effect = lower value;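 active = calcium fluorescence response, raw or row-and-column corrected B-score, differing from the plate sample mean either way at a set confidence level, mostly lower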
# Pyk2 oligo antag – Pyk2 (human) oligomerization antagonism | AID 1347419 | 99,000 tested, 0.83% active | Q14289 | z-score (the deposit names both 25 µM and 10 µM) | Q293 cells, Pyk2 FERM NanoBiT luminescence; stronger effect = lower value;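 active = Z-score of -3 or lower, scaled per plate to the spread of control and sample wells; inactive = z-score above -3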;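 note: negative z-score means lost luminescence so less FERM oligomerization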
# M1 ag – activates the M1 muscarinic receptor; AID 626; B-score at 10 µM; CHO-M1 cells, Fluo-4 calcium fluorescence, agonist mode; stronger effect = higher value; 64,000 tested, 3% active;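 active = fluorescence rise, raw or as B-score row- and column-corrected plate score, outside the 99.7% band of its plate's samples, either direction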
# Cav32 inh – blocks human Cav3.2 T-type calcium channel; 100,000 tested, 4% active; Cav3.2-expressing cells, Fluo-4 calcium fluorescence FDSS; stronger effect = lower value; B-score at 10 µM;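 active = single-dose well whose peak fluorescence ratio is a statistical outlier from its plate by either plate-standardised score or position-corrected B-score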
# Starred values were filed as active, the others as inactive; x = no result given.
SMILES,M1 antagonist,Pyk2 oligo antag,M1 ag,Cav32 inh
Cc1onc(-c2ccccc2)c1C(=O)Nc1nc2c(s1)CCCC2,0.41,-3.4*,-0.0084,0.059
CC(C)NC(=O)c1ccccc1NC(=O)C1COc2ccccc2O1 (centres undefined),x,-0.23,x,-0.82
CC(C)CCNC(=O)Cn1c2c(c(-c3ccccc3Cl)cc1=O)CCC2,x,x,x,-1.6
O=S(=O)(NCc1ccccc1)c1ccc(Cl)c(S(=O)(=O)NCc2ccccc2)c1,x,-0.67,x,-3.4
c1cncc(C2Nc3ccccc3-c3nc4ccccc4n32)c1 (centres undefined),0.4,-3.3*,0.033,1.6
